TIM10 inh = TIM10 yeast growth inhibition; hit rate 1.4% among 330,000; S. cerevisiae TIM10 strain growth, BacTiter-Glo luminescence, 24 h; inhibition, % at 10 µM; AID 463195;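 active means inhibition of 40% or more at the single tested concentration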;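 further: wild-type TIM10 isogenic control strain grown at permissive 25 °C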
NALP1 inh = NALP1 inhibition; S. cerevisiae NALP1/ASC/caspase-1 growth, X-gal OD620, 72 h; inhibition, % at 10 µM; hit rate 0.61% among 280,000; in the data active means inhibition mostly above about 24%, no sharp cut-off; inactive means mostly below about 32%
tim23-1 inh = tim23-1 yeast growth inhibition; S. cerevisiae tim23-1 growth, BacTiter-Glo luminescence, 24 h; inhibition, % at 20 µM; hit rate 1.3% among 330,000; AID 463212;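 active means growth inhibition of the mutant yeast at or above 50%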;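 further: temperature-sensitive mutant grown at 25 °C; plate controls were DMSO-treated mutant yeast for no effect and medium wells lacking yeast for full effect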
NLRP3 yeast inh = NALP3 inhibition in yeast; hit rate 0.39% among 330,000; inhibition, % at 10 µM; Yeast reconstituted NLRP3/ASC/caspase-1, beta-gal luminescence, 24 h;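 active means inhibition of 50% or more; inactive means inhibition below 50%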;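 further: plate controls were induced DMSO wells for no effect and uninduced yeast grown without galactose for full effect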
tim10-1 inh = tim10-1 yeast growth inhibition; inhibition, % at 20 µM; S. cerevisiae tim10-1 ts strain growth, BacTiter-Glo, 24 h; AID 463190; hit rate 2.2% among 330,000;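 active means inhibition of at least 40%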;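 further: mutant grown at 25 °C; 0% = DMSO wells with yeast and 100% = wells holding no yeast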
tim10-1 confirm = confirmation of tim10-1 mutant yeast growth inhibitors; shares compounds with tim10-1 inh; AID 463213; S. cerevisiae tim10-1 ts strain growth, BacTiter-Glo, 24 h; hit rate 56% among 7,400; inhibition, % at 20 µM;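 active means inhibition of yeast growth at or above a set limit in either of two repeat tests at 20 µM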;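 further: tim10-1 mutant grown at permissive 25 °C to find synthetic lethal compounds; 0% = DMSO yeast wells and 100% = medium wells without yeast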
The depositor's hits bear a star; · = no result shown. The list is not random: actives were taken first. Their share in the collection is about 4%.

SMILES | TIM10 inh | NALP1 inh | tim23-1 inh | NLRP3 yeast inh | tim10-1 inh | tim10-1 confirm
O=C(c1ccco1)N1CCN(c2ncnc3c2cnn3-c2ccccc2)CC1 | 6 | 13 | 12 | 20 | 8 | ·
COc1ccc(OC)c(-c2[nH]nc3c2C(c2ccco2)C(C#N)=C(N)O3)c1 (stereo not given) | 16 | 0 | 29 | -15 | 24 | ·
O=C(N/N=C/c1cccc(Oc2ccccc2)c1)c1cc[n+]([O-])cc1 | 3 | -6 | 16 | 5 | 2 | ·
O=C(NCCc1cccnc1)c1cc(COc2ccc(F)cc2Cl)on1 | 3 | 24 | 29 | 25 | 45* | 18
CCN(CC(=O)Nc1c(F)cccc1F)C(=O)COc1ccc2c(c1)CCC2 | -10 | · | -5 | 11 | -10 | ·
C/C(=N\O)c1cc(Cl)cc(Cl)c1O | 38 | 0 | 38 | 19 | 48* | 43*
O=C(CCNc1ccc(Cc2ccncc2)cc1)c1cccc([N+](=O)[O-])c1 | 31 | 4 | 23 | -17 | 43* | 34*
Cc1c(Cl)cccc1NC(=S)NCc1ccccc1Cl | 9 | 18 | 25 | 37 | 38 | ·
O=C(c1ccccc1Br)N1N=C(c2ccccc2)CC1c1ccccc1F (stereo not given) | 29 | 20 | 46 | 16 | 50* | 48*
CC(=O)c1cccc(OCC(O)CNCC2COc3ccccc3O2)c1 (stereo not given) | -21 | 5 | 18 | -4 | 21 | ·
CCOC(=O)C1(CCc2ccccc2)CCN(C(=O)CCc2cnn(C)c2)CC1 | 15 | 8 | 27 | 0 | 42* | 30*
Cc1ccccc1NC(=O)CSc1nnc(-c2ccccc2)n1-c1ccccc1 | 5 | -4 | 10 | 8 | 11 | ·
COCCNC(=O)/C(C#N)=C/c1ccc(SC)cc1 | 11 | 8 | -1 | 17 | 5 | ·
CC(=O)N1N=C(c2cccc(Cl)c2)OC1c1cccc([N+](=O)[O-])c1 (stereo not given) | 23 | 4 | 29 | -15 | 29 | ·
CCOc1ccc(C(=O)NCc2ccc3c(c2)OCO3)cc1 | -10 | -2 | -1 | 22 | -12 | ·
CC(=O)c1ccc(O)c(CC=C(C)C)c1O | -5 | · | 16 | 14 | 28 | ·
Cc1cc(NC(=O)COC(=O)C2CC(=O)N(c3ccccc3Cl)C2)no1 (stereo not given) | -7 | 12 | 13 | 19 | 7 | ·
CCNC(=S)Nc1scc(-c2ccccc2)c1C(=O)OCC | 39 | 15 | 33 | 35 | 41* | 31
S=C(Nc1ccccc1)Nc1ccc(OCc2ccc(Cl)cc2Cl)cc1 | 21 | 24 | 3 | 10 | 48* | 19
CCOC(=O)C1CCN(C(=O)c2sc3nc(C)nc(N4CCC(C)CC4)c3c2C)CC1 | 27 | 15 | 33 | 12 | 19 | ·
Cc1c(C(=O)N2CCN(Cc3ccccc3)CC2)oc2c1C(=O)CCC2 | -5 | 20 | 2 | 4 | -7 | ·
COc1cc2c(cc1NC(=O)CSc1nc3ccccc3[nH]1)oc1ccccc12 | 23 | 36 | 34 | 4 | 41* | -8
CC(C)c1nnc(NC(=O)CCS(=O)(=O)c2nc(-c3cccs3)cc(C(F)(F)F)n2)s1 | 28 | -6 | 44 | 19 | 61* | 45*
O=C1C(c2ccc(F)cc2)N(Cc2ccc3c(c2)OCO3)C(=O)CN1C1CCCCC1 (stereo not given) | 17 | 24 | 29 | 5 | 40* | 30
Cn1c2ccccc2c(=O)c2ccc(C#CC3(O)CCCCC3)cc21 | -5 | 8 | -5 | 18 | 47* | 34*
SMILES | TIM10 inh | NALP1 inh | tim23-1 inh | NLRP3 yeast inh | tim10-1 inh | tim10-1 confirm
COc1ccc(/C=N/Nc2ncnc3sc4c(c23)CCCC4)cc1OC | 26 | 22 | 11 | 11 | 41* | 18
O=C(Nc1ccc2c(c1)OCCO2)c1cccc(C(=O)Nc2ccc3c(c2)OCCO3)c1 | 9 | 10 | -4 | 0 | -11 | ·
COCCCNC(=S)N1CCN(C(c2ccccc2)c2ccccc2)CC1 | 2 | 1 | 4 | 13 | 8 | ·
S=C(Nc1ccc(Cl)cc1)N(CCCN1CCOCC1)Cc1cccs1 | -15 | 3 | 17 | 0 | 41* | 8
COc1ccc(-c2csc3[nH]c(=S)n(-c4ccccc4)c(=O)c23)cc1OC | 17 | 6 | 9 | 12 | 21 | ·
Cc1ccc(OCC(=O)O/N=C(\N)Cc2ccc([N+](=O)[O-])cc2)cc1C | 16 | · | 29 | 22 | 52* | 53*
O=C(COc1ccccc1Cl)NC(=S)Nc1ccccc1N1CCCC1 | 19 | -10 | 29 | 6 | 51* | 20
